NSD2 block: blocks human NSD2 histone methyltransferase activity; O96028; NSD2-SET H3K36me1 DELFIA fluorescence, biochemical; inhibition, % at 12.5 µM; hit rate 0.07% among 44,000; AID 624260; in the data active means inhibition above about 54%, passing the limit was not always enough;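 further: inhibitors reduce the monomethyl H3K36 fluorescence signal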
A number is an active result; - = inactive. The entries come from a sample that favours hits as a whole.

SMILES | NSD2 block
O=C(/C=C/c1ccc(O)cc1)O[C@@H]1CC(O)(C(=O)O)C[C@@H](OC(=O)/C=C/c2ccc(O)cc2)C1O (stereo partly specified) | 63
O=C(CCc1ccc(O)c(O)c1)C[C@H](CCc1ccc(O)c(O)c1)O[C@@H]1OC[C@@H](O)[C@H](O)[C@H]1O | -
COc1ccccc1NC(=O)c1cc2ccccc2c(C=Nc2ccc(NC(C)=O)cc2)c1O | -
COc1ccc2ccc(=O)oc2c1C(OC(C)=O)C(=O)C(C)C (stereo unspecified) | -
CC1C(=O)C(=O)[C@@H]2O[C@@H]2C1=O (stereo partly specified) | -
Cc1ccc(C(=O)C2C(=O)C(=O)N(CCN(C)C)C23C(=O)N(C)c2ccccc23)cc1 (stereo unspecified) | -
O=C(CCCCCCC(=O)N/N=C/c1ccc(OCCO)cc1)NO | -
CCCCN1C(=O)NC(C(F)(F)F)(C(F)(F)F)C2=C1CC(C)(C)CC2=O | -
COC(=O)C1=CO[C@@H](O[C@@H]2O[C@H](CO)[C@@H](O)[C@H](O)[C@H]2O)[C@@H]2[C@@H](C)[C@@H](O)[C@@H](OC(=O)/C=C/c3ccc(O)c(O)c3)[C@H]12 | -
COc1cc(C2Oc3c(OC)cc(CCCO)cc3C2CO)ccc1O[C@H]1O[C@H](C)[C@@H](O)[C@H](O)[C@@H]1O (stereo partly specified) | 59
O=C(O)c1c(O)cc(OC2OC(CO)C(O)C(O)C2O)cc1/C=C/c1ccccc1 (stereo unspecified) | 76
Nc1c(S(=O)(=O)c2ccccc2)nnn1-c1ccc(OC(F)(F)F)cc1 | -
O=C(/C=C/c1ccccc1)O[C@@H]1O[C@H](CO)[C@@H](O)[C@H](O)[C@H]1O | -
CC(=O)CCC1C2C(O)C(C(C)C)C(OC(=O)/C=C/c3ccccc3)CC12C (stereo unspecified) | -
COc1cc(/C=C/C(=O)O[C@@H]2C[C@@](O)(C(=O)O)C[C@@H](O)[C@@H]2O)ccc1O | -
COc1ccc(C2Oc3c(OC)cc(CCCO)cc3C2CO)cc1OC1OC(CO)C(O)C(O)C1O (stereo unspecified) | -
Oc1ccc([C@@H]2Oc3cc(O)cc(O)c3C[C@@H]2O)cc1 | -
CC1=C(C(=O)Nc2ccccc2)C(CC(C)C)n2nc(SCc3cccc(C)c3)nc2N1 (stereo unspecified) | -
Cc1c(C=Nc2ccc(C(C)C)cc2)sc2ccccc12 | -
O=C(CCc1ccc(O)cc1)c1ccc(O[C@@H]2O[C@H](CO)[C@H](O)[C@H](O)[C@H]2O)cc1O | -
CC1CC(=O)C2=C(CCC34OC23C(=O)c2cccc(O)c2C4O)C1 (stereo unspecified) | -
C[C@@H]1O[C@@H](Oc2ccc(C3Oc4cc(O)cc(O)c4C(=O)C3O)cc2O)[C@H](O)[C@H](O)[C@H]1O (stereo partly specified) | -

Screening data deposited in PubChem BioAssay by Broad Institute.
